Inconclusive results are not listed. The source made the active and inactive calls. The calls were made as follows, unless noted: active = hit-call score of the fitted dose curve at least 0.9, where 1 is the maximum; inactive = score below 0.9.
What was measured:
[1] = read-out: Vascular cell adhesion molecule 1 (VCAM1), VCAM1 (gene 7412); assay: BSK_LPS_VCAM1: BioMAP Diversity Plus: LPS Assay for Vascular cell adhesion molecule 1 (VCAM1) Biomarker Activity (AID 2283086); conditions: primary human HUVEC with PBMC; actives raise or lower the signal
Summary of the method: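 Human umbilical vein endothelial cells co-cultured with PBMC and stimulated with LPS; VCAM-1 measured by ELISA 24 h after dosing. Bidirectional curve fitting against DMSO baseline; cytotoxicity tracked in parallel by SRB total-protein staining.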

[2] = read-out: CD38, CD38 (gene 952); assay: BSK_SAg_CD38: BioMAP Diversity Plus: SAg Assay for CD38 Biomarker Activity (AID 2283087); conditions: primary human HUVEC with PBMC; actives raise or lower the signal
Summary of the method: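 Human HUVEC plus PBMC co-culture stimulated with superantigen; CD38 measured by ELISA 24 h after chemical dosing. Fluorescence read-out, bidirectional fit against DMSO; cytotoxicity tracked in parallel by SRB and Alamar Blue.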

[3] = read-out: CD40, CD40 (gene 958); assay: BSK_SAg_CD40: BioMAP Diversity Plus: SAg Assay for CD40 Biomarker Activity (AID 2283088); conditions: primary human HUVEC with PBMC; actives raise or lower the signal
Summary of the method: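 CD40 is measured by fluorescence ELISA in an endothelial/PBMC primary human co-culture at 24 h post-dose. Fitting is bidirectional, DMSO baseline. Parallel SRB staining (560 nm) flags cytotoxicity.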

[4] = read-out: Monocyte Chemoattractant Protein-1 (MCP1), CCL2 (gene 6347); assay: BSK_SAg_MCP1: BioMAP Diversity Plus: SAg Assay for Monocyte Chemoattractant Protein-1 (MCP1) Biomarker Activity (AID 2283090); conditions: primary human HUVEC with PBMC; actives raise or lower the signal
Summary of the method: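 MCP-1 levels in the endothelial–PBMC SAg co-culture were quantified by ELISA at 24 h post-dosing; both increases and decreases versus DMSO scored. Cytotoxicity monitored by SRB total protein in parallel cultures.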

[5] = read-out: E-selectin (Homo sapiens) (UniProt P16581); assay: BSK_SAg_Eselectin: BioMAP Diversity Plus: SAg Assay for Eselectin Biomarker Activity (AID 2283091); conditions: primary human HUVEC with PBMC; actives raise or lower the signal
Summary of the method: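 Cell-surface E-selectin is read by ELISA at 24 h in the SAg co-culture of HUVEC and PBMC. Curves are fitted in both directions relative to DMSO. Parallel SRB total-protein staining tracks overt toxicity.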

[6] = read-out: Monokine induced gamma interferon (MIG), CXCL9 (gene 4283); assay: BSK_SAg_MIG: BioMAP Diversity Plus: SAg Assay for Monokine induced gamma interferon (MIG) Biomarker Activity (AID 2283092); conditions: primary human HUVEC with PBMC; actives raise or lower the signal
Summary of the method: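 Endothelial cells and PBMC were co-cultured, exposed to test chemicals, and sampled 24 h later. MIG was measured by ELISA, and responses were fitted in both directions relative to DMSO.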

[7] = BSK_SAg_PBMCCytotoxicity: PBMC Cytotoxicity Assessment in the BioMAP Diversity Plus: SAg Assay (AID 2283093); conditions: primary human HUVEC with PBMC;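 also: PBMC viability measured as Alamar Blue reduction fluorescence at 546/580 nm; fitted both ways against DMSO so a hit may be loss or gain of signal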;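 as to AC50: PBMC superantigen activated with SEB plus TSST-1 one hour after compound addition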
Summary of the method: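 Compound added to 75,000 PBMC/well for 1 h; SEB and TSST-1 then added at 20 ng/mL final each; 90 h incubation; Alamar Blue 6 h; read 546/580 nm ex/em. Activity fitted bidirectionally relative to DMSO baseline.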

[8] = read-out: Interleukin-8 (IL8), CXCL8 (gene 3576); assay: BSK_SAg_IL8: BioMAP Diversity Plus: SAg Assay for Interleukin-8 (IL8) Biomarker Activity (AID 2283094); conditions: primary human HUVEC with PBMC; actives raise or lower the signal
Summary of the method: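 Human umbilical vein endothelial cells co-cultured with PBMC, stimulated with superantigen; IL-8 measured by ELISA 24 h after chemical dosing. Bidirectional fitting versus DMSO; SRB staining in parallel cultures tracks cytotoxicity.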

[9] = BSK_SAg_Proliferation: Cell Proliferation Assessment in the BioMAP Diversity Plus: SAg Assay (AID 2283095); conditions: primary human HUVEC with PBMC
Summary of the method: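 Human umbilical vein endothelial cells co-cultured with PBMC; sulforhodamine B total-protein staining (0.1% SRB after 10% TCA fixation, absorbance 560 nm) at 96 h in sub-confluent culture. Fitted bidirectionally against DMSO.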

[10] = BSK_SAg_SRB: Viability Assessment in the BioMAP Diversity Plus: SAg Assay (AID 2283096); conditions: primary human HUVEC with PBMC;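 also: cells read one day after compound addition; hits may be either gain or loss of signal compared with DMSO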
Summary of the method: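 Total protein by sulforhodamine B staining, 24 h after dosing, in HUVEC–PBMC co-culture; DMSO-referenced bidirectional fitting.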

[11] = read-out: CD69, CD69 (gene 969); assay: BSK_SAg_CD69: BioMAP Diversity Plus: SAg Assay for CD69 Biomarker Activity (AID 2283089); conditions: primary human HUVEC with PBMC; actives raise or lower the signal;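 as to AC50: cell surface CD69 protein quantified by ELISA with fluorescence detection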
Summary of the method: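 Primary human vascular co-culture (umbilical vein endothelium with peripheral blood mononuclear cells) exposed to test chemical for 24 h. CD69 levels quantified by fluorescence ELISA; DMSO served as negative control for bidirectional fitting.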

[12] = target: human CYP2C9, CYP2C9 (gene 1559) (UniProt P11712); assay: NVS_ADME_hCYP2C9: NovaScreen (NVS) CYP450-related Enzyme Activity (ADME) Assay for human CYP2C9 (AID 2283108; active = hit-call score of the fitted dose curve at least 0.9, where 1 is the maximum)
human CYP2C9, CYP2C9 (gene 1559), sequence (P11712 whole entry, looked up): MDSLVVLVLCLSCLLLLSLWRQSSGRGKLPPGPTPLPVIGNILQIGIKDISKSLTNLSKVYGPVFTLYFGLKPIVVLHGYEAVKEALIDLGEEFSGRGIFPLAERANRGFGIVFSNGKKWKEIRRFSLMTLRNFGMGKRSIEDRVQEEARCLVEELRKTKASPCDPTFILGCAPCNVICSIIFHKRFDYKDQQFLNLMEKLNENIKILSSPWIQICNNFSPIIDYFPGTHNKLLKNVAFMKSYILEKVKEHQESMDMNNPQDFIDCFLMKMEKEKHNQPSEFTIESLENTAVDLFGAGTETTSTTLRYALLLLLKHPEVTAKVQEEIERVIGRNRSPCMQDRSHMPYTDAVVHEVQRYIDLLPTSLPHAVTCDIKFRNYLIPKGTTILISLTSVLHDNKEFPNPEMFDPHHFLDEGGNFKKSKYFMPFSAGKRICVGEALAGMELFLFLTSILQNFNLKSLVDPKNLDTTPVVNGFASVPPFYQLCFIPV
Summary of the method: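 Fluorescence readout of CYP2C9 activity (SF9-expressed human enzyme) at 0.75 h. The primary screen used 10 uM in duplicate, with concentration-response follow-up for actives; acetonitrile was the negative control.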

[13] = target: Cytochrome P450 3A4 (Homo sapiens) (UniProt P08684); assay: NVS_ADME_hCYP3A4: NovaScreen (NVS) CYP450-related Enzyme Activity (ADME) Assay for human CYP3A4 (AID 2283110; active = hit-call score of the fitted dose curve at least 0.9, where 1 is the maximum)
Cytochrome P450 3A4 (Homo sapiens), sequence (P08684 whole entry, looked up): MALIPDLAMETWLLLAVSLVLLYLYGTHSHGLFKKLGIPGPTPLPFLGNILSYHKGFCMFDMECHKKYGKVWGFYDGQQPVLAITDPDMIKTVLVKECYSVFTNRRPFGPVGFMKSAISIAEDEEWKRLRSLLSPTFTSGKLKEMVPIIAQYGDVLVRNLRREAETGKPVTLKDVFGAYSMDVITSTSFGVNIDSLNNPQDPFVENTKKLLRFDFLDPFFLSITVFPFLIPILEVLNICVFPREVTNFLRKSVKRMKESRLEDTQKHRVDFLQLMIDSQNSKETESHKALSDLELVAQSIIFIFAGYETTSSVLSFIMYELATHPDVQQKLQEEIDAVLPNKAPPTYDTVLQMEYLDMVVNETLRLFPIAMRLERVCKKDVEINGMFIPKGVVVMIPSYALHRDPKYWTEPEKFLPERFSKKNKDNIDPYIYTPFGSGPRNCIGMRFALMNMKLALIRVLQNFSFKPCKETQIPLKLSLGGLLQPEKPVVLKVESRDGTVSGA
Summary of the method: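 Compounds were first screened in duplicate at 10 uM against recombinant CYP3A4 produced in insect cells, then actives were run in concentration series. Enzyme activity was measured by fluorescence after 0.33 hour, with acetonitrile as baseline.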

[14] = target: human CYP1A2, CYP1A2 (gene 1544) (UniProt P05177); assay: NVS_ADME_hCYP1A2: NovaScreen (NVS) CYP450-related Enzyme Activity (ADME) Assay for human CYP1A2 (AID 2283102; active = hit-call score of the fitted dose curve at least 0.9, where 1 is the maximum;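 also: potency for inhibition since loss of fluorescence marks reduced CYP1A2 activity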)
human CYP1A2, CYP1A2 (gene 1544), sequence (P05177 whole entry, looked up): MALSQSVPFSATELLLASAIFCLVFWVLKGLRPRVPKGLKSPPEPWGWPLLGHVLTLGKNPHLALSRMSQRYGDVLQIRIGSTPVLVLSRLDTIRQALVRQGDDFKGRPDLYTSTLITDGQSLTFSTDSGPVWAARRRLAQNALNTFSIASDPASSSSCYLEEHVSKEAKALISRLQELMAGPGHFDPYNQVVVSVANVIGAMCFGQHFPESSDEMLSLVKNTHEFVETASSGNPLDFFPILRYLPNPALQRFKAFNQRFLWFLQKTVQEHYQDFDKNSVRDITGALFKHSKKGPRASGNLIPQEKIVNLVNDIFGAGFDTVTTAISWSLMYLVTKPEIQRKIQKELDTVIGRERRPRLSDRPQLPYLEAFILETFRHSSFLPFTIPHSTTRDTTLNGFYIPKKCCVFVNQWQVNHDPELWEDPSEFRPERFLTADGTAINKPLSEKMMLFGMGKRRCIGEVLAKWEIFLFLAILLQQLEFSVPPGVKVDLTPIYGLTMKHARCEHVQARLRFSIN
Summary of the method: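 Enzyme activity of insect-cell-expressed human CYP1A2 measured by fluorescence 0.5 h after compound addition, relative to acetonitrile. Compounds first tested in duplicate at 10 uM, actives followed up in concentration series.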

[15] = target: human CYP2A6, CYP2A6 (gene 1548) (UniProt P11509); assay: NVS_ADME_hCYP2A6: NovaScreen (NVS) CYP450-related Enzyme Activity (ADME) Assay for human CYP2A6 (AID 2283099; active = hit-call score of the fitted dose curve at least 0.9, where 1 is the maximum)
human CYP2A6, CYP2A6 (gene 1548), sequence (P11509 whole entry, looked up): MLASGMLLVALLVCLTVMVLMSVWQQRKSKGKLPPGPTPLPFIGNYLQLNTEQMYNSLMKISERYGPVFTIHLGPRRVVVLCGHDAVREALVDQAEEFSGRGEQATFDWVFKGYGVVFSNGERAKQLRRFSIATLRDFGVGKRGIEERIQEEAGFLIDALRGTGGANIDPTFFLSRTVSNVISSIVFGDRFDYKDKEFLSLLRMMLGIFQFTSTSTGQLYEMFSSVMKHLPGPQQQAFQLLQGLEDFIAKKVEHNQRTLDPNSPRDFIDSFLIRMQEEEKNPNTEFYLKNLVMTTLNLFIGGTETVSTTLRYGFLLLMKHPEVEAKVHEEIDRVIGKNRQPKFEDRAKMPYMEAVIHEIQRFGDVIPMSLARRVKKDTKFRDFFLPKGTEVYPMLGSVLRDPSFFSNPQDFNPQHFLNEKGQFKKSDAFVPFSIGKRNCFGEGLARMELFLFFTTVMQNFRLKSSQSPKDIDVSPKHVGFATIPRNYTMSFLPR
Summary of the method: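 Compounds screened at 10 uM (duplicate) and, if active, titrated to a 20 uM top concentration against insect-cell-expressed CYP2A6. Loss of fluorescent product signal after 0.5 h, relative to acetonitrile baseline, indicates inhibition.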

[16] = target: human CYP2B6, CYP2B6 (gene 1555) (UniProt P20813); assay: NVS_ADME_hCYP2B6: NovaScreen (NVS) CYP450-related Enzyme Activity (ADME) Assay for human CYP2B6 (AID 2283101; active = hit-call score of the fitted dose curve at least 0.9, where 1 is the maximum)
human CYP2B6, CYP2B6 (gene 1555), sequence (P20813 whole entry, looked up): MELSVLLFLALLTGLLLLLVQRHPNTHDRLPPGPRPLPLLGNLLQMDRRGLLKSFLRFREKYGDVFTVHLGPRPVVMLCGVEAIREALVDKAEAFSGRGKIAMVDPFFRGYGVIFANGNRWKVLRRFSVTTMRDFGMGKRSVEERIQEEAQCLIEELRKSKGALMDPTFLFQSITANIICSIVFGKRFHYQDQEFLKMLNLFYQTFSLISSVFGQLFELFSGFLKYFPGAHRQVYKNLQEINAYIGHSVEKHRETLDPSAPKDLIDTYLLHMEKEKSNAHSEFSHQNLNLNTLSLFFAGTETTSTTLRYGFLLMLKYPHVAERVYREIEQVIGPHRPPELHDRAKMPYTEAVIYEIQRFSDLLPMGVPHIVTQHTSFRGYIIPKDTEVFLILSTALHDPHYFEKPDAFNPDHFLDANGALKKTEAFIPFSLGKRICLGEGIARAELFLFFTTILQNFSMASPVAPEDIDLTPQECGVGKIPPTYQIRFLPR
Summary of the method: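 Cell-free recombinant enzyme assay with a fluorogenic substrate; fluorescence intensity read 1 hour after dosing. Loss of signal relative to acetonitrile negative control indicates inhibition. Primary screen run in duplicate at 10 uM, actives then tested in concentration series.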

[17] = target: Cytochrome P450 2C19 (Homo sapiens) (UniProt P33261); assay: NVS_ADME_hCYP2C19: NovaScreen (NVS) CYP450-related Enzyme Activity (ADME) Assay for human CYP2C19 (AID 2283113; active = hit-call score of the fitted dose curve at least 0.9, where 1 is the maximum;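 also: potency for inhibition seen as loss of fluorescent signal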)
Summary of the method: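 Compounds first screened in duplicate at 10 uM, then confirmed in concentration series. Insect-cell-expressed human CYP2C19 turned over a fluorogenic substrate, and fluorescence was read after 1 h. Inhibition taken as signal loss relative to acetonitrile.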

[18] = target: human CYP2D6, CYP2D6 (gene 1565) (UniProt P10635); assay: NVS_ADME_hCYP2D6: NovaScreen (NVS) CYP450-related Enzyme Activity (ADME) Assay for human CYP2D6 (AID 2283107; active = hit-call score of the fitted dose curve at least 0.9, where 1 is the maximum)
human CYP2D6, CYP2D6 (gene 1565), sequence (P10635 whole entry, looked up): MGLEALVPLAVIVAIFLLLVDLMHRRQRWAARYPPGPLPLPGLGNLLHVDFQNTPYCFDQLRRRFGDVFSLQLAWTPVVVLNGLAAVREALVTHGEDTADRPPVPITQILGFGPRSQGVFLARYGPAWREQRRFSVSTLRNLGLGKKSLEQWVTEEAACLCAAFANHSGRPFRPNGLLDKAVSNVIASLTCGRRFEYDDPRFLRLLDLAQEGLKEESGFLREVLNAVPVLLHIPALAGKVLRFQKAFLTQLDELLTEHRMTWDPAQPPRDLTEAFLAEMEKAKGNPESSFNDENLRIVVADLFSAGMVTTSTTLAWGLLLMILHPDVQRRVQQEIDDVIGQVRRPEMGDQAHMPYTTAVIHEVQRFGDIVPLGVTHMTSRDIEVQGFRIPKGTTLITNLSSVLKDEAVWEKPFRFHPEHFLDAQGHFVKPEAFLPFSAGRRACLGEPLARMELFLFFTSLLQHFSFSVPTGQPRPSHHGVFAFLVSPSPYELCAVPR
Summary of the method: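 Fluorescence readout of recombinant CYP2D6 (insect-cell derived) activity after 1 h incubation with test chemical. Acetonitrile served as baseline, loss-of-signal direction. Single-concentration duplicate screening at 10 uM preceded concentration-response retesting.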

Measured: AC50

E-selectin (Homo sapiens), sequence (P16581 whole entry, looked up): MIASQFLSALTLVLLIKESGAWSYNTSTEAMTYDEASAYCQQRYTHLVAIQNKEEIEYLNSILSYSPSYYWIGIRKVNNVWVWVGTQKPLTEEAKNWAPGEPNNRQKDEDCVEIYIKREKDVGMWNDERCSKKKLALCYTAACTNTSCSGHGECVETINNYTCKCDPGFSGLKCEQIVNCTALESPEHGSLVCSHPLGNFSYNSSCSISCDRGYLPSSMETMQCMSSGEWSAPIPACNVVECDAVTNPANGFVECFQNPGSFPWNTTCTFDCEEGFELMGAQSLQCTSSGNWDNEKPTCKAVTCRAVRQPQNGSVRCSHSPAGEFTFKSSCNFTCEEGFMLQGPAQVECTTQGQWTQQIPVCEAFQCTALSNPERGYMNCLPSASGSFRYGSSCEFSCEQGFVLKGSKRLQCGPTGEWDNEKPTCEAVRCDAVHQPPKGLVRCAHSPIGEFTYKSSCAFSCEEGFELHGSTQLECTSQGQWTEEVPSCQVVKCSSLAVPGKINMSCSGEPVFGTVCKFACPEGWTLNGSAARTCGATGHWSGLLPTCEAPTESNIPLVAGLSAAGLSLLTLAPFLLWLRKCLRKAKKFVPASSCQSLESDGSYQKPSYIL

C=CC(=C)CCC=C(C)C
inactive: [1] | [2] | [3] | [4] | [5] | [6] | [7] | [8] | [9] | [10]

CCN(C(=O)c1cc(C)cc(OC[C@H](C)Nc2ccncc2)c1)C(C)C
inactive: [1] | [2] | [11] | [4] | [5] | [6] | [7] | [8] | [9] | [10]
active: [12] 4.5 µM | [13] 2.87 µM

Cc1c(-c2cccnc2)c2ccccc2n1CCCCC(=O)O
active: [9] 20 µM | [14] 13.9 µM
inactive: [1] | [2] | [11] | [4] | [5] | [6] | [7] | [8] | [10]

CNCc1ccc(NC(=O)c2c[nH]c3c2C(=O)CCC3)cc1
inactive: [1] | [2] | [3] | [4] | [5] | [6] | [7] | [8] | [9] | [10]

CN(C)c1ccc(Cc2ccc(N(C)C)cc2)cc1
active: [9] 30.9 µM | [16] 1.02 µM | [17] 0.727 µM
inactive: [1] | [2] | [11] | [4] | [5] | [6] | [7] | [8] | [10] | [15]

Cc1ccc(S(=O)(=O)O)cc1C
inactive: [1] | [2] | [3] | [4] | [5] | [6] | [7] | [8] | [9] | [10]

Clc1nc(Cl)c(Cl)c(Cl)c1Cl
inactive: [7] | [10]
active: [1] 32.3 µM | [2] 34.4 µM | [3] 30 µM | [4] 31.4 µM | [5] 25.1 µM | [6] 31.2 µM | [8] 14.4 µM | [9] 23.3 µM

CC(C)=CCC/C(C)=C/CO
inactive: [1] | [2] | [4] | [5] | [6] | [7] | [8] | [9] | [10]

COc1cccc(-c2ccc(/C=C\CN3CCCCCC3)cc2Cl)c1
inactive: [4] | [9]
active: [1] 26 µM | [2] 29.1 µM | [3] 27.3 µM | [5] 29.8 µM | [6] 25.8 µM | [8] 25 µM | [10] 27.2 µM

CCC(C)(C)C(=O)O[C@H]1C[C@@H](C)C=C2C=C[C@H](C)[C@H](CC[C@@H]3C[C@@H](O)CC(=O)O3)[C@H]21
active: [1] 25.4 µM | [2] 24.9 µM | [4] 20 µM | [5] 0.149 µM | [7] 25.1 µM | [8] 0.149 µM | [9] 6.31 µM | [10] 1.32 µM
inactive: [6]

Nc1cccc(N)c1
inactive: [1] | [2] | [3] | [4] | [5] | [6] | [7] | [8] | [9] | [10]

O=C(O)c1cccc(Oc2ccccc2)c1
inactive: [1] | [2] | [11] | [4] | [5] | [6] | [7] | [8] | [9] | [10]

O=C(OC[C@H]1O[C@@H](OC(=O)c2cc(O)c(O)c(OC(=O)c3cc(O)c(O)c(O)c3)c2)[C@H](OC(=O)c2cc(O)c(O)c(OC(=O)c3cc(O)c(O)c(O)c3)c2)[C@@H](OC(=O)c2cc(O)c(O)c(OC(=O)c3cc(O)c(O)c(O)c3)c2)[C@@H]1OC(=O)c1cc(O)c(O)c(OC(=O)c2cc(O)c(O)c(O)c2)c1)c1cc(O)c(O)c(OC(=O)c2cc(O)c(O)c(O)c2)c1
inactive: [6] | [7]
active: [1] 6.1 µM | [2] 9.88 µM | [4] 6.1 µM | [5] 6.1 µM | [8] 10.2 µM | [9] 6.18 µM | [10] 9.72 µM | [14] 2.01 µM | [12] 3.05 µM | [17] 2.34 µM

CCOC(=O)COc1ccc2c(c1)CC(NCC(O)c1cccc(Cl)c1)CC2 (configuration not stated)
inactive: [5] | [6] | [13]
active: [1] 31.3 µM | [2] 29.2 µM | [11] 18.3 µM | [4] 27.7 µM | [7] 27.2 µM | [8] 18.3 µM | [9] 31.7 µM | [10] 27.2 µM | [18] 2.51 µM | [17] 5.22 µM

CC(=O)OCCC(C)C
active: [12] 8.59 µM
inactive: [1] | [2] | [3] | [4] | [5] | [6] | [7] | [8] | [9] | [10] | [16] | [18] | [13]
